Screening results as filed in PubChem.
TEAD-YAP block: TEAD-YAP interaction inhibition | HEK-TIYL cells, TEAD-Gal4/YAP UAS-luciferase luminescence | inhibition, % at 9.12 µM | 1.4% of 640,000 active | AID 1259422; in the data active means inhibition above about 32%;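 further: 0% = median of test compound wells and 100% = reference inhibitor wells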
MITF inh: human MITF inhibition, primary screen; inhibition, % at 2.6 µM; O75030; AlphaScreen MITF homodimerization, bead proximity signal; 0.91% of 650,000 active; AID 1259374; in the data active means inhibition above about 50%;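 further: 0% = vehicle wells with protein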
GPR151 ag: activators of human GPR151 | 1% of 650,000 active | Q8TDV0 | PathHunter beta-arrestin GPR151 cells, luminescence | AID 1508602 | activation, % at 11.2 µM; in the data active means activation above about 4.9%;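 further: 0% = median of compound wells and 100% = cells with positive control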
Target sequence (Q8TDV0 whole entry, looked up): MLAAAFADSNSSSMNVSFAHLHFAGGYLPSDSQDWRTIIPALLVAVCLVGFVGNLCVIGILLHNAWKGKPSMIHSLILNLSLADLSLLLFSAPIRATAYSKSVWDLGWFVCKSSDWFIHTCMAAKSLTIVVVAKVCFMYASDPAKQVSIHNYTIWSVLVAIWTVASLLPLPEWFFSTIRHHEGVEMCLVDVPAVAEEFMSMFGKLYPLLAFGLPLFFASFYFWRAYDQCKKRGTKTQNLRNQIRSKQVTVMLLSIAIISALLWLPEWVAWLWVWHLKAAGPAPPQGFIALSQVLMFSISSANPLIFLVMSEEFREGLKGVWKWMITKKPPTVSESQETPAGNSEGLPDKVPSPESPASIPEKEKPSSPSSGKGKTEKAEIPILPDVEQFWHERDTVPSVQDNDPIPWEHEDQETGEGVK
FBW7 act: human FBW7 E3 ligase activation, primary screen; Q969H0; AlphaScreen FBW7–phospho-cyclin E peptide binding, activator screen; normalized activity (activation), % at 26.1 µM; 0.13% of 650,000 active; in the data active means normalized activity above about 1.9%;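 further: purified mutant Fbw7 with reduced substrate affinity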
MITF inh conf: human MITF inhibition, confirmation. shares compounds with MITF inh. AlphaScreen MITF homodimerization, biotin/His-MITF beads. inhibition, % at 2.6 µM. 16% of 4,700 active. AID 1259372;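 active means inhibition above a cutoff derived from the DMSO control wells, cut at about 28% in these data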;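 further: 0% = MITF dimer wells with DMSO only; inhibitors lower the bead chemiluminescence by keeping MITF from dimerizing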
AlphaScreen intf2: optically interferes with AlphaScreen signal. shares compounds with MITF inh. inhibition, % at 2.6 µM. 7.6% of 4,700 active. LysRS AlphaScreen counterscreen, signal interference, triplicate;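 active means inhibition above a cutoff derived from the DMSO control wells, cut at about 30% in these data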
The depositor's hits bear a star; . = no result shown. In the library only some 3.4% were active in any assay of this set; here they are far more common.

SMILES	TEAD-YAP block	MITF inh	GPR151 ag	FBW7 act	MITF inh conf	AlphaScreen intf2
Cc1cnc(-c2ccc(C(N)=O)cc2)nc1NCCN(C(C)C)C(C)C	-6	4	0	0	.	.
C=CCOC(=O)COc1ccc2c(=O)c(Oc3ccc(OC)cc3)coc2c1	7	75*	0	0	23	8
CN(C)CCCOc1ccccc1-c1ccccc1	6	53*	0	0	-11	-4
O=C(CNC1CCCCCC1)Nc1ccccc1N1CCCCC1	-5	41	3	0	.	.
CCOc1ccc(/C=C(/C#N)C(=O)Nc2ccc(O)cc2)cc1OCC	15	-2	0	0	.	.
COc1ccccc1NC(=O)NCc1noc2ccc(C)cc12	3	5	-2	0	.	.
C=CCn1c(=O)/c(=C\C=C2\C=CN(CC)c3ccccc32)s/c1=C\c1sc(-c2ccccc2)c(-c2ccccc2)[n+]1CC	2	-45	0	0	.	.
COC(=O)c1ccccc1OCCOCCN(C)C	-1	24	0	0	.	.
COc1ccc(-c2nc3ccccc3c(=O)n2NCc2cccc(OC)c2)cc1	8	10	0	0	.	.
COC(CNc1cc(-c2ccccn2)nc(-c2ccccn2)n1)OC	22	114*	0	-1	116*	100*
COc1cc(OC)c(OC)cc1CN1CCN(C2CCN(Cc3ccccc3)CC2)CC1	-2	59*	-2	0	2	1
NC1CCN(c2ccnc(NC(=O)Cc3ccc4c(c3)OCO4)c2)CC1	7	0	3	-1	.	.
CCOc1cccc2cc(-c3csc(Nc4ccccc4Cl)n3)c(=O)oc12	7	0	2	0	.	.
CC(=O)C(Cc1ccccc1)NC(=O)CN1CCN(C/C=C/c2ccccc2)CC1 (stereo not given)	4	62*	-1	0	14	14
COC(=O)C1=C(C)NC(=O)NC1c1cc(Br)cc(OC)c1OC (stereo not given)	18	11	1	0	.	.
CN(C(=O)Cc1nc(N)n[nH]1)C1(C(=O)Nc2ccccc2)CCCCC1	-4	64*	-1	-1	92*	101*
CC(=O)c1cccc(NC(=O)COc2ccc(C(C)(C)C)cc2)c1	1	0	1	0	.	.
O=C(Cc1cn(-c2ccc(Cl)nn2)c2ccccc12)NCc1ccccc1	-9	72*	1	0	8	5
Cc1ccc(OCCN2CC(C)OC(C)C2)c([N+](=O)[O-])c1 (stereo not given)	-1	76*	-2	0	16	-5
N#Cc1ccccc1NC(=O)CN1CCN(Cc2ccccc2)CC1	-6	60*	-1	0	4	0
CCCNc1nc(Nc2cc(OC)c(OC)c(OC)c2)nc2c1ncn2-c1ccsc1	23	-6	0	0	.	.
CNC(=O)c1ccccc1Nc1cc(Nc2ccc3[nH]nc(C4=CCNCC4)c3c2)ncc1C(F)(F)F	-36	2	1	0	.	.
CCN(CCN(C)C)Cc1ccc(F)c(F)c1	3	60*	-1	0	0	-5
Cc1nc2ccccn2c1-c1ccnn1S(=O)(=O)c1ccc(F)cc1	-3	73*	-1	0	-2	2
CCOc1ccccc1CN1CCC(N2CCCCCC2)CC1	3	78*	0	0	-11	-4
SMILES	TEAD-YAP block	MITF inh	GPR151 ag	FBW7 act	MITF inh conf	AlphaScreen intf2
COc1cccc(-c2ncc3ccccn23)c1	-58	68*	-1	-1	14	32*
CCCCCC(=O)CC[C@@H]1[C@@H](C/C=C\CCCC(=O)O)[C@@H](O)C[C@@H]1O	.	56*	-2	.	0	12
COc1cccc(CC2(CO)CCCN(C(=O)C3=CCCC3)C2)c1 (stereo not given)	-4	3	-1	0	.	.
CN(C)CCCN(CCCN(C)C)Cc1ccc(F)cc1	3	64*	1	0	-10	10
Cc1c(Cc2ccccc2)c(N2CCC(C)CC2)n2c(nc3ccccc32)c1C#N	5	13	0	0	.	.
O=C(C1CCCC1)N1CCC2(CC1)NC(=O)N(CCc1ccccc1)C2=O	1	-12	0	0	.	.
CN(C)C(Cc1ccccc1)C(=O)c1ccn(C)c1 (stereo not given)	-6	-1	-3	0	.	.
CN(CCc1ccccn1)Cc1ccc([N+](=O)[O-])cc1	-6	75*	0	0	0	6
Fc1ccc(OCCCn2cncn2)cc1	4	71*	0	0	8	19
CCN(CC)c1nc(Nc2ccc(N3CCOCC3)cc2)nc(Nc2nc3ccccc3n2C)n1	22	-1	-1	0	.	.
CCc1ccc(NC(=O)CNCC(C)O)cc1 (stereo not given)	-9	56*	2	0	-16	0
CN1C(=O)/C(=C2\SC(=Nc3ccc(F)cc3)NC2=O)c2cc(Br)ccc21	1	51*	2	0	3	-9
